Cycloheximide cs = counter-screen hit for Shiga toxin inhibitors, cycloheximide. hit rate 12% among 300,000. AID 2314. cell reporter, cycloheximide protein synthesis inhibition counterscreen. max response, %; in the data active = max response mostly above about 13%, no sharp cut-off; inactive = mostly below about 14%; also: read at 38.3 µM for the half of the compounds with a filed dose
FMDV inh = foot and mouth disease virus antiviral activity; Potency, µM (series often up to 57.9 µM), most hits filed as inhibitors; FMDV antiviral cell-based qHTS; hit rate 1.2% among 410,000; calls by dose curve; tested in HEK293T cells; also: read-out not given here; nearly all actives have a fitted effect of over 45% in size
Marburg entry inh = Marburg virus entry inhibition | Marburg virus pseudotyped entry inhibition, cell reporter | Potency, µM (doses to about 37.8 µM), actives largely listed as inhibitors | hit rate 1.8% among 300,000; calls by dose curve; tested in HEK293 cells
Shiga toxin inh = Shiga toxin inhibition; inhibition, % at 38.7 µM; Vero cells, Shiga toxin protein synthesis inhibition reporter; hit rate 9.2% among 290,000; AID 2315; in the data active = inhibition mostly above about 28%, no sharp cut-off; inactive = mostly below about 43%
HCV inh = blocks hepatitis C virus | hit rate 3.4% among 340,000 | AID 651820 | Potency, µM (series often up to 41.8 µM), usual class: inhibitors | Huh7.5.1 HCVcc-Cre infection, luciferase reporter, 44 h; active = well fitted inhibition curve with a large enough effect; inconclusive = small, poorly fitted or top-dose-only effect, or another doubt; inactive = no such curve, though single readings can be large or run the other way
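Luciferase read-out (15 sec integration) after a 15 min room-temperature substrate step quantifies HCVcc-Cre infection. Cells, 1,000 per well, had compound added 4 h post-plating, then virus at ~0.5 moi, and were cultured 44 h.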
Lassa entry inh = inhibitors of Lassa virus binding or cell entry; Lassa virus pseudotype entry inhibition, cell reporter; Potency, µM (series often up to 37.9 µM), actives largely listed as inhibitors; hit rate 1.2% among 300,000; calls by dose curve; tested in HEK293 cells; also: nearly all actives have a fitted effect of over 50% in size
A number is an active result; - = inactive; ? = inconclusive; . = not tested or not shown; + = active, no number. Compounds with a hit are over-represented: about 13% of the library has one in this group of screens.

SMILES	Cycloheximide cs	FMDV inh	Marburg entry inh	Shiga toxin inh	HCV inh	Lassa entry inh
Cc1c(NC(=O)/C(C#N)=C/c2ccc(-c3ccc(Cl)cc3)o2)c(=O)n(-c2ccccc2)n1C	-	25µM	?	-	?	?
CNC(=O)c1c(Cl)cnn1-c1ccc(F)cc1	-	-	?	-	-	-
CCOC(=O)N1CCN(C(=O)CCSc2ccc(C)cc2)CC1	8.6	-	-	+	-	?
COC(=O)c1cc(C(=O)Nc2nc3ccccc3[nH]2)cc([N+](=O)[O-])c1	-	-	-	49	-	-
COc1cc(C(=O)Nc2nc3ccccc3[nH]2)cc(OC)c1OC	-	-	-	-	-	-
COc1ccc(NC(=O)c2cc(C)nn2-c2ccccc2)cc1	37.2	-	?	58.2	-	-
CC(C)(C)c1nnc(NC(=O)c2cccs2)s1	71	-	.	75	-	.
Cc1ccc(Nc2nc3c(s2)CCC3)c(C)c1	32	-	?	56	-	-
O=C1CCS/C(=N\N=C\c2ccc(Cl)cc2Cl)N1	16	-	-	-	-	-
O=c1oc(=S)oc2c1[C@H](c1ccc(Cl)cc1)O[C@H](C1CCCC1)C2	.	-	.	.	.	.
Cc1ccc(C)c(N2CCN(CCCNC(=O)Cn3ncc4c5ccccc5n(C)c4c3=O)CC2)c1	.	-	-	.	.	-
CCOc1ccc(/C=N/n2cc(-c3ccccc3)[nH]c2=S)cc1	19	-	-	-	?	-
Cc1c(CCOC(=O)CC23CC4CC(CC(C)(C4)C2)C3)sc[n+]1CC(=O)c1ccccc1	-	28µM	.	-	-	.
COc1ccc2cc3cc(C(=O)N4CCN(c5ccccc5)CC4)oc3nc2c1	-	-	-	-	-	-
Cc1ccc(-c2csc3nc[nH]c(=O)c23)cc1	-	-	-	-	-	?
CC(C)(C)CN1CCN(Cc2nc(-c3ccc(F)cc3)cs2)CC1CCO (stereo unspecified)	-	?	?	.	2.2µM	-
COc1cc(C(=O)Nc2ccc(C)cn2)c([N+](=O)[O-])cc1OC	-	-	-	-	-	-
CCC(=O)Nc1cccc(NC(=O)CSc2nnnn2Cc2ccccc2)c1	-	-	-	-	-	-
CC1CC(C)C[N+](=C2C=C(N3CCCC3)CC(C)(C)C2)C1 (stereo unspecified)	-	?	.	-	3.5µM	.
CS(=O)(=O)c1nc(-c2ccc(F)cc2)cc(C(F)(F)F)n1	-	28.2µM	?	-	6.31µM	?
CC=C1COC(C(=O)NCCOCCO)(C(F)(F)F)C=C1C=C(C)C (stereo unspecified)	-	.	.	-	.	.
CCOc1cc(C(=S)N2CCOCC2)ccc1OS(=O)(=O)c1ccccc1	-	-	-	-	-	?
CCn1cc(C(=O)N2CCN(c3ccc(OC)cc3)CC2)c(=O)c2cc(S(=O)(=O)N3CCOCC3)ccc21	-	-	-	-	-	-
Cc1nn(C(C)C(=O)NCc2ccc(Cl)cc2)c(=O)c2cc3occc3n12 (stereo unspecified)	-	-	.	-	?	.
COc1ccc(C(=O)NC(=S)Nc2nc(C)cc(C)n2)cc1Br	21	-	-	-	?	-
SMILES	Cycloheximide cs	FMDV inh	Marburg entry inh	Shiga toxin inh	HCV inh	Lassa entry inh
COc1ccccc1NC(=O)c1ccc(CSc2ncccn2)cc1	14	.	.	55	.	.
CN(Cc1ccccc1)c1nc(N)c([N+](=O)[O-])c(Nc2cccc(F)c2)n1	-	-	-	-	11µM	-
CC(C)=CCC/C(C)=C/CO/N=C1\C[C@@H](O)[C@@H](O)[C@@H]2[C@@H]3C(=O)N(Cc4ccccc4)C(=O)[C@@H]3CC[C@H]12	.	.	-	.	.	.
Oc1cc2c(cc1O)[C@H]1c3ccccc3CN[C@@H]1CC2	-	.	.	-	.	.
CCCCN(CC)CCNC(=O)c1cc2c(C)nc3ccccc3c2o1	-	-	.	-	6.31µM	.
CCOc1ccc(C(C)=O)cc1COC(=O)c1ccc2c(c1)NC(=O)CS2	.	?	.	.	3.5µM	.
COCCNc1cc(N)c([N+](=O)[O-])cc1[N+](=O)[O-]	-	-	-	-	-	?
O=C(COC(=O)Cc1c(F)cccc1Cl)Nc1ccc2[nH]c(=O)[nH]c2c1	.	-	-	.	-	-
CC(=O)Nc1ccc(N2C(=O)c3ccc(C(=O)Nc4nnc(SCc5ccc(F)cc5)s4)cc3C2=O)cc1	-	-	.	-	-	.
COc1cccc(C=NNc2nc3ccccc3s2)c1OC	.	-	?	.	?	-
CC(=O)c1ccc(NC(=O)C2CCCN(c3ncnc4c3nc3n4CCCCC3)C2)cc1 (stereo unspecified)	-	?	-	-	-	?
CCN(CC)CCC(=O)N1c2ccccc2Sc2ccc(Cl)cc21	.	-	.	.	?	.
N#Cc1ccc(NC(=O)c2cccs2)nc1	24.0	-	?	73.8	-	-
